Laboratory results from PubChem BioAssay (Tox21).
Where “and” joins values, the source holds several entries; their conditions need not be identical. Equal values may be shown once. A number with no mark means an inactive call. Calls of active or inactive are those of the source. Unless noted, calls follow the shape of the dose curve; as a rule, active = well fitted curve in the direction sought with a large enough effect in the repeat runs; inconclusive = weak or mixed curves; inactive = no such curve, though single readings can be large; an effect the other way counts as inactive or inconclusive.

Target: Estrogen receptor (Homo sapiens) (UniProt P03372)
Sequence (P03372 whole entry, looked up): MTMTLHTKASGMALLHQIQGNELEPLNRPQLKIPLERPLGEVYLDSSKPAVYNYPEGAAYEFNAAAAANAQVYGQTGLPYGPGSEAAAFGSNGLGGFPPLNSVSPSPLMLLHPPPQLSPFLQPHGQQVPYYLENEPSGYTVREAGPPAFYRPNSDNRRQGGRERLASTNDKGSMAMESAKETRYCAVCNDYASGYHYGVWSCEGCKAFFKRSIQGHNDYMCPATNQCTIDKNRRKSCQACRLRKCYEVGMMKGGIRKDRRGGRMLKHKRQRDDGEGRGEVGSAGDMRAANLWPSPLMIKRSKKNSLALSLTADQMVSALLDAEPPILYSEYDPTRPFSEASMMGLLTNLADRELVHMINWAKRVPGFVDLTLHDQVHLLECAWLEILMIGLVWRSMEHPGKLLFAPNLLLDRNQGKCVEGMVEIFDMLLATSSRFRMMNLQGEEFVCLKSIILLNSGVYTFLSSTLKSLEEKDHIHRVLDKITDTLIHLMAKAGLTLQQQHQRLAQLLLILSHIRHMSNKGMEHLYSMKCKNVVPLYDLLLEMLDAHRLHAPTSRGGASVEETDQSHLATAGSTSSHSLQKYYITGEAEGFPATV
Assay: qHTS assay to identify small molecule agonists of the estrogen receptor alpha (ER-alpha) signaling pathway (AID 743075; calls by dose curve;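 also: HEK293 GripTite cells with ER-alpha and UAS-driven beta-lactamase reporter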)
Details: HEK293 ER-alpha-UAS-bla, beta-lactamase FRET ratio, 18 h; series mostly up to 70.1 µM; activation: at the top concentration
% is scaled to controls: 0 for no effect and ±100 for the full control effect; potency is read from the fitted curve at half-maximal effect.

With `CCOP(=O)(OCC)Oc1nc(Cl)c(Cl)cc1Cl` the Potency was 12.2 µM [inconclusive] (active).
For `Cc1c([N+](=O)[O-])cc2c(c1[N+](=O)[O-])C(C)(C)CC2(C)C`, the Potency was 21.9 µM [inconclusive] (active).
For `Cc1ccc2cc3c(ccc4ccccc43)c3c2c1CC3`, the Potency was 6.18 µM [activator] (active).
In the case of `CC(O)C(=O)[O][Hg][c]1ccccc1` (stereo not given), the Potency is reported as 0.692 µM [fluorescent] (active).
For `c1ccc(N=NNc2ccccc2)cc1`, the Potency was “inactive”.

Going from `Oc1cc(Cl)cc(Cl)c1` to `BrCC(Br)(Br)Br`, the “activation” value rises from 5.51% [at 79.1 µM] to 21.4% [at 79.1 µM].

Compared with `ClCBr`, `OCC(Br)CBr` (stereo not given) is lower in “activation” value: 1.78% [at 79.1 µM] for the first, -0.461% [at 79.1 µM] for the second.

Going from `O.O.O.O=C([O-])[C@H]([O-])[C@@H]([O-])C(=O)[O-].O=C([O-])[C@H]([O-])[C@@H]([O-])C(=O)[O-].[K+].[K+].[Sb+3].[Sb+3]` to `CCC[CH2][Sn]([CH2]CCC)([O]C(C)=O)[O]C(C)=O`, the “activation” value falls from 8.33% [at 79.1 µM] to 1.09% [at 79.1 µM].

Compared with `Cc1cccc(Cc2cnc[nH]2)c1C`, `COC(=O)C(C)N(C(=O)c1ccco1)c1c(C)cccc1C` (stereo not given) is lower in “activation” value: 3.26% for the first, -1.11% for the second.

First: COP(=S)(OC)Oc1nc(Cl)c(Cl)cc1Cl
Second: COP(=S)(OC)Oc1ccc([N+](=O)[O-])c(C)c1
The “activation” value of the first is lower: -3.97% for the first, 5.22% for the second.

First: Cc1cc2c3c(c1)C(c1ccccc1)=N[C@@H](NC(=O)c1ccncc1)C(=O)N3CC2
Second: COP(=O)(OC)Oc1ccc([N+](=O)[O-])cc1
The “activation” value of the first is lower: -1.17% for the first, 6.74% for the second.

Target: Estrogen receptor (Homo sapiens) (UniProt P03372)
Assay: qHTS assay to identify small molecule agonists of the estrogen receptor alpha (ER-alpha) signaling pathway using the BG1 cell line (AID 743079); also: nearly all actives have a fitted effect of over 20% in size
Details: BG1Luc4E2 cells, ERE-luciferase agonist, 22 h; activation: at 70.3 µM (top of the series)

Going from `Oc1cc(Cl)cc(Cl)c1` to `BrCC(Br)(Br)Br`, the “activation” value rises from -9.14% [at 95 µM] to -4.81% [at 95 µM].

For `OCC(Br)CBr` (stereo not given), the “activation” value was 1.5% [at 95 µM].

Going from `Cc1cccc(Cc2cnc[nH]2)c1C` to `COC(=O)C(C)N(C(=O)c1ccco1)c1c(C)cccc1C` (stereo not given), the “activation” value falls from -8.44% to -13.3%.

Going from `COP(=S)(OC)Oc1nc(Cl)c(Cl)cc1Cl` to `COP(=S)(OC)Oc1ccc([N+](=O)[O-])c(C)c1`, the “activation” value rises from -6.21% to 6.39%.

First: Cc1cc2c3c(c1)C(c1ccccc1)=N[C@@H](NC(=O)c1ccncc1)C(=O)N3CC2
Second: COP(=O)(OC)Oc1ccc([N+](=O)[O-])cc1
The “activation” value of the first is lower: -7.87% for the first, -5.22% for the second.

For `c1ccc(Nc2ccc(Nc3ccccc3)cc2)cc1`, the Potency was 6.09 µM (active).
For `c1ccc(N=NNc2ccccc2)cc1`, the Potency was 14.2 µM (active) and 54.5 µM (active).

Test system: not listed separately
Assay: qHTS assay to identify small molecule antagonists of the estrogen receptor alpha (ER-alpha) signaling pathway using the BG1 cell line (AID 743080; calls by dose curve;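 also: BG1 cells stimulated with 17beta-estradiol alongside compound; nearly all actives have a fitted effect of over 25% in size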)
Details: BG1Luc4E2 ERE-luciferase antagonist mode, luminescence; series mostly up to 70.3 µM; activity change, negative = inhibition: at the top concentration
How it was run: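 Luciferase inhibition measured with ONE-Glo after 30 min at RT in BG1Luc4E2 cells given test compounds and 17beta-estradiol for 21.5 h at 37 C; CellTiter-Fluor viability read in the same wells beforehand.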

In the case of `CCOP(=O)(OCC)Oc1nc(Cl)c(Cl)cc1Cl`, the Potency is reported as 48.3 µM (active).
In the case of `Cc1c([N+](=O)[O-])cc2c(c1[N+](=O)[O-])C(C)(C)CC2(C)C`, the Potency is reported as 15.4 µM (active).
In the case of `Cc1ccc2cc3c(ccc4ccccc43)c3c2c1CC3`, the Potency is reported as 0.546 µM (active).
In the case of `BrCC(Br)(Br)Br`, the Potency is reported as 35.6 µM (active).
For `c1ccc(N=NNc2ccccc2)cc1`, the Potency was 68.6 µM (active).

Going from `Oc1cc(Cl)cc(Cl)c1` to `ClCBr`, the “activity change, negative = inhibition” value falls from 0.988% [at 95 µM] to -6.69% [at 95 µM].

Compared with `Cc1cccc(Cc2cnc[nH]2)c1C`, `COP(=S)(OC)Oc1ccc([N+](=O)[O-])c(C)c1` is higher in “activity change, negative = inhibition” value: 0.769% for the first, 12.6% for the second.

With `COP(=O)(OC)Oc1ccc([N+](=O)[O-])cc1` the “activity change, negative = inhibition” value was -19.6%.

Test system: not listed separately
Assay: qHTS assay to identify small molecule antagonists of the estrogen receptor alpha (ER-alpha) signaling pathway using the BG1 cell line - cell viability counter screen (AID 743081);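 also: compound given together with 17beta-estradiol as the ER stimulus; nearly all actives have a fitted effect of over 45% in size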
Details: BG1Luc4E2 viability, CellTiter-Fluor, 22 h; series mostly up to 70.3 µM; activity change, negative = cytotoxicity: at the top concentration

First: Clc1c(Cl)c(Cl)c(Cl)c(Cl)c1Cl
Second: CC(=O)[O-].CC(=O)[O-].CC(=O)[O-].[Sb+3]
The activity change, negative = cytotoxicity of the first is lower: 5.59% [at 8.47 µM] for the first, 10.6% [at 8.47 µM] for the second.

Going from `O.O.O.O.O.O.O=S(=O)([O-])[O-].[Ni+2]` to `CC(=O)[O-].CC(=O)[O-].O.O.O.[Pb+2]`, the “activity change, negative = cytotoxicity” value rises from 7.3% to 7.73%.

Compared with `CCOP(=O)(OCC)Oc1nc(Cl)c(Cl)cc1Cl`, `COP(=S)(OC)Oc1nc(Cl)c(Cl)cc1Cl` is higher in “activity change, negative = cytotoxicity” value: 3% for the first, 23.5% for the second.

First: CN1C(=O)[C@@H](NC(=O)c2cc3ccccc3[nH]2)N=C(c2ccccc2)c2ccccc21
Second: O=C(N[C@H]1N=C(c2ccccc2F)c2cccc3c2N(CC3)C1=O)c1cc2ccccc2[nH]1
The “activity change, negative = cytotoxicity” value of the first is lower: -2.86% for the first, 3.38% for the second.

Compared with `Cc1c([N+](=O)[O-])cc2c(c1[N+](=O)[O-])C(C)(C)CC2(C)C`, `COP(=S)(OC)Oc1ccc([N+](=O)[O-])c(C)c1` is lower in “activity change, negative = cytotoxicity” value: 2.1% for the first, -5.52% for the second.

Going from `Cc1ccn2nc(S(=O)(=O)Nc3c(F)cccc3F)nc2n1` to `Cc1cccc(Cc2cnc[nH]2)c1C`, the “activity change, negative = cytotoxicity” value falls from 13.3% to -19.4%.

Compared with `CC(=O)O.CC(=O)O.CC(=O)O.CC(=O)O.CC(=O)O.CC(=O)O.CC(=O)O.O.O.[Cr].[Cr].[Cr]`, `CC(=O)[O-].CC(=O)[O-].CC(=O)[O-].[Cr+3]` is lower in “activity change, negative = cytotoxicity” value: 2.87% for the first, -2.91% for the second.

Compared with `Nc1c(Cl)c(Cl)c(Cl)c(Cl)c1Cl`, `Cc1ccc2cc3c(ccc4ccccc43)c3c2c1CC3` is lower in “activity change, negative = cytotoxicity” value: 26.4% for the first, -6.04% for the second.

Going from `CCCCC(CC)COC(=O)OOC(C)(C)C` (stereo not given) to `CCCCn1cc[n+](C)c1` (tested in a mixture with another compound), the “activity change, negative = cytotoxicity” value rises from 6.26% to 9.34%.

First: COC(=O)C(C)N(C(=O)c1ccco1)c1c(C)cccc1C (stereo not given)
Second: COP(=O)(OC)Oc1ccc([N+](=O)[O-])cc1
The “activity change, negative = cytotoxicity” value of the first is higher: -1.52% for the first, -17.8% for the second.

Compared with `O=C1C[C@@H]2OCC=C3CN4CC[C@]56c7ccccc7N1[C@H]5[C@H]2[C@H]3C[C@H]46`, `c1ccc(Nc2ccc(Nc3ccccc3)cc2)cc1` is higher in “activity change, negative = cytotoxicity” value: -4.3% for the first, -1.43% for the second.

Compared with `Oc1cc(Cl)cc(Cl)c1`, `O=[N+]([O-])c1cccc2cccc([N+](=O)[O-])c12` is higher in “activity change, negative = cytotoxicity” value: -1.25% [at 95 µM] for the first, -0.205% [at 95 µM] for the second.

Going from `ClCBr` to `BrCC(Br)(Br)Br`, the “activity change, negative = cytotoxicity” value rises from -1.08% [at 95 µM] to -0.887% [at 95 µM].

Compared with `CCCC[N+]1(C)CCCC1` (tested in a mixture with another compound), `CCCCCON=O` is lower in “activity change, negative = cytotoxicity” value: 1.27% [at 95 µM] for the first, 0.521% [at 95 µM] for the second.

Compared with `OCC(Br)CBr` (stereo not given), `CCCN` is lower in “activity change, negative = cytotoxicity” value: 8.7% [at 95 µM] for the first, 7.84% [at 95 µM] for the second.

For `CC(=O)[O][Sn]([c]1ccccc1)([c]1ccccc1)[c]1ccccc1`, the Potency was 3.86 µM (active).
In the case of `CC(O)C(=O)[O][Hg][c]1ccccc1` (stereo not given), the Potency is reported as 3.06 µM (active).
